Source: PubChem
FBW7 activator = human FBW7 E3 ligase activation, primary screen. AID 1259310. normalized activity (activation), % at 26.1 µM. 0.13% of 650,000 active. AlphaScreen FBW7–phospho-cyclin E peptide binding, activator screen; in the data active means normalized activity above about 1.9%;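 further: purified mutant Fbw7 with reduced substrate affinity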
Target sequence (Q969H0 whole entry, looked up): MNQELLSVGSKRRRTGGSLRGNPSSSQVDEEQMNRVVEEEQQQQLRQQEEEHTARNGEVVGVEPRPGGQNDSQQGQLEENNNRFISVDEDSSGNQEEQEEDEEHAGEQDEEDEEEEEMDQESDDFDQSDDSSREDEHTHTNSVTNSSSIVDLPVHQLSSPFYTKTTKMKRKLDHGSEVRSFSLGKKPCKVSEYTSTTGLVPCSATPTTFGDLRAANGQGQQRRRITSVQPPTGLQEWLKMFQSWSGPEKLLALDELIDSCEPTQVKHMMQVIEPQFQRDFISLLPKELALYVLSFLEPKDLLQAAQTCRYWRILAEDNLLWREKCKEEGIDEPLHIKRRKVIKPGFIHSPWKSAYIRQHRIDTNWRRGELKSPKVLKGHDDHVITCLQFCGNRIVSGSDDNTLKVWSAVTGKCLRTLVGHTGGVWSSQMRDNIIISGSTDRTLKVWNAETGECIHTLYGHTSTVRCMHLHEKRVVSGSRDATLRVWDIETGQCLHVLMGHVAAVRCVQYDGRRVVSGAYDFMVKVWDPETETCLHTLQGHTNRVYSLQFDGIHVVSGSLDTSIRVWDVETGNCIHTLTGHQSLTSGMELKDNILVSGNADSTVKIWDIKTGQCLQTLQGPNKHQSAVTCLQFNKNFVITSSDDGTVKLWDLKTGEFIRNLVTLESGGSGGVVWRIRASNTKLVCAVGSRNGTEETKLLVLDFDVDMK
MITF inh = human MITF inhibition, primary screen | O75030 | AlphaScreen MITF homodimerization, bead proximity signal | inhibition, % at 2.6 µM | 0.91% of 650,000 active; in the data active means inhibition above about 50%
GPR151 activ = activators of human GPR151. activation, % at 11.2 µM. PathHunter beta-arrestin GPR151 cells, luminescence. 1% of 650,000 active. Q8TDV0. AID 1508602; in the data active means activation above about 4.9%
TEAD-YAP inh = TEAD-YAP interaction inhibition; HEK-TIYL cells, TEAD-Gal4/YAP UAS-luciferase luminescence; 1.4% of 640,000 active; inhibition, % at 9.12 µM; in the data active means inhibition above about 32%
MITF confirm = confirmation of human MITF inhibitors; shares compounds with MITF inh; AlphaScreen MITF homodimerization, biotin/His-MITF beads; inhibition, % at 2.6 µM; 16% of 4,700 active; AID 1259372;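 active means inhibition above a cutoff derived from the DMSO control wells, cut at about 28% in these data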;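 further: inhibitors lower the bead chemiluminescence by keeping MITF from dimerizing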
AlphaScreen DR = counter-screen: compounds optically interfering with AlphaScreen; shares compounds with MITF inh; 6% of 480 active; AlphaScreen optical interference counterscreen, cell-free; IC50, µM; call rule not given here
AS interf ctr = optically interferes with AlphaScreen signal | 7.6% of 4,700 active | AID 1259376 | LysRS AlphaScreen counterscreen, signal interference, triplicate | shares compounds with MITF inh | inhibition, % at 2.6 µM;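 active means inhibition above a cutoff derived from the DMSO control wells, cut at about 30% in these data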
Numbers stand for hits; - = inactive; . = no result shown. Rows were chosen to be rich in hits. Some 3.5% of all compounds tested hit in one or more screens of this group.

SMILES	FBW7 activator	MITF inh	GPR151 activ	TEAD-YAP inh	MITF confirm	AS interf ctr	others
COc1ccc(/C=C(/NC(=O)c2ccccc2)C(=O)Nc2ccc(F)cc2)cc1OC	-	67	-	-	-	-
O=C(Nc1ccncc1)c1ccc(C(=O)Nc2ccncc2)cc1	-	-	-	-	.	.
Cc1cc(N2CCN(C(=O)c3cccc(F)c3F)CC2)c(F)cc1[N+](=O)[O-]	-	-	-	-	.	.
CCC(=O)N1c2ccccc2NC2=C(C(=O)CC(C)(C)C2)C1c1ccc(N(C)C)cc1 (stereo not given)	-	-	-	-	.	.
Cc1cccc(OCCCCNCCO)c1C	-	-	-	-	.	.
CN(C)c1cccc(Nc2cc(Nc3ccc4c(c3)OCO4)ncn2)c1	-	-	-	-	.	.
CC(=O)c1cc2c(cc1Nc1ccc3nonc3c1[N+](=O)[O-])OCO2	-	-	-	-	.	.
O=C(Nc1ccc(Cl)cc1Cl)N1CCN2C(=O)[C@@H]3CSCN3C(=O)[C@H]2C1	-	69.5	-	-	66.0	-	AlphaScreen DR=-
O=C1NC2=C(C(=O)OC2)C(c2ccc(F)c(F)c2)N1 (stereo not given)	-	-	-	-	.	.
Nc1n[nH]c(CC(=O)N(Cc2ccccc2)C2(C(=O)Nc3ccccc3)CCCCC2)n1	-	70.4	-	-	109.2	100.6
COc1ccc(C(CNCCC(=O)O)N(C)C)cc1 (stereo not given)	-	55	-	-	-	-
O=[N+]([O-])c1cccc(/C=C/c2ccc3cccc(O)c3n2)c1	-	-	-	-	.	.
O=C(N[C@H]1C[C@H]2C(=O)N[C@@H](Cc3ccc(Cl)cc3)C(=O)N2C1)Oc1ccccc1	-	-	-	-	.	.
Cc1ccccc1CN1CCN(CCOCCO)CC1	-	69	-	-	-	-
CCOc1ccc(/C=C/C(=O)Nc2nc3ccc(S(C)(=O)=O)cc3s2)cc1OC	-	73	-	-	-	-
NC(=O)CSc1ccc(C(N)=O)cc1[N+](=O)[O-]	-	64	-	-	39	-	AlphaScreen DR=-
O=C(c1ccc([N+](=O)[O-])cc1)N1CCN(S(=O)(=O)c2ccc(F)cc2)CC1	-	-	-	-	.	.
COc1cc(N2CCOCC2)ccc1Nc1cc(NC(C)(C)c2ccccc2)c(C(F)(F)F)cn1	-	58	-	-	44	-	AlphaScreen DR=-
CCOC(=O)C1CCN(C(=O)C2CCN(Cc3ccc(OCC)cc3)CC2)CC1	-	53	-	-	-	-
Cc1ccc2[nH]c(C)c(CCNS(=O)(=O)c3cc([N+](=O)[O-])ccc3C)c2c1	-	-	-	-	.	.
COc1cccc(C(=O)Nc2ccc(O)c(C(=O)O)c2)c1	-	-	-	-	.	.
CCOc1cc(/C=C2/C(=N)N3N=C(C(C)C)SC3=NC2=O)ccc1OCCOc1cccc(C)c1	-	-	-	-	.	.
Cc1ccc(C(NC(=O)/C=C\c2ccc3c(c2)OCO3)C(=O)Nc2ccc3c(c2)OCO3)cc1 (stereo not given)	-	68	-	-	-	-
O=C(NC1CCCCC1)N1CCN2C(=O)[C@H]3CCCN3C(=O)[C@H]2C1	-	79	-	-	73	-	AlphaScreen DR=-
Cc1ccc(S(=O)(=O)N2CCN=C2SCc2cccc([N+](=O)[O-])c2)cc1	-	-	-	-	.	.
SMILES	FBW7 activator	MITF inh	GPR151 activ	TEAD-YAP inh	MITF confirm	AS interf ctr	others
COc1cc(OC)c(NC(=O)Cn2c(=O)n(Cc3ccccc3)c(=O)c3nccnc32)cc1Cl	-	-	-	-	.	.
COc1ccccc1C(=O)Nc1sc(C(=O)N2CCCCC2)c(C)c1C#N	-	-	-	-	.	.
COC(=O)c1ccc2c(c1)C(=O)/C(=C/c1cccc(OC)c1)O2	-	-	-	-	.	.
Cc1ccc(S(=O)(=O)Cn2nnnc2CN2CCOCC2)cc1	-	64	-	-	-	-
OCCNCCOc1cccc2ccccc12	-	50.8	-	-	-	-
Cc1nc(CC(=O)c2ccc(O)c(O)c2O)cs1	-	79	-	-	.	.
COc1cc(CN2CCN(C3CCCC(C)C3)CC2)cc(OC)c1O (stereo not given)	-	74	-	-	-	-
Ic1ccc(Nc2nc3nonc3nc2N2CCCCC2)cc1	-	-	-	-	.	.
O=C(NCCc1nnc2n1CCN(Cc1cccc(C(F)(F)F)c1)CC2)c1ccoc1	-	-	-	-	.	.
CCN(CC)CCN1CC(c2ccccc2)CC1=O (stereo not given)	-	58	-	-	-	-
O=C(/C=C/c1ccco1)C1=C(O)C(=O)N(CCCN2CCOCC2)C1c1ccco1 (stereo not given)	-	79	-	-	60	-	AlphaScreen DR=-
CCOC(=O)C(=Cc1ccc(O)cc1)C(=O)OCC	-	-	-	-	.	.
Cc1nc(N)n(N)c(=O)c1CCCN1C(=O)c2ccccc2C1=O	-	-	-	-	.	.
C=CCN1C(=O)S/C(=C/c2c(F)cccc2Cl)C1=O	-	-	-	-	.	.
CN1C(=O)[C@H]2CN(C(=O)NC3CCCCC3)CCN2C(=O)[C@@H]1CO	-	76	-	-	71	-	AlphaScreen DR=-
O=S(=O)(c1ccc2ccccc2c1)N1CCC(N2CCN(Cc3ccccc3)CC2)CC1	-	57	-	-	-	-
COC(=O)c1cc(S(=O)(=O)NCc2ccccc2OC)c[nH]1	-	75	-	-	-	-
O=C1c2ccccc2C(=O)N1c1ncc(Cc2ccc(Cl)cc2)s1	-	58.8	-	-	-	-
CCn1c(=O)n(Cc2cccs2)c2ncccc21	-	-	-	-	.	.
CCOC(=O)N1CCN(CC(=O)N2c3ccccc3Sc3ccccc32)CC1	-	53	-	-	-	-
COc1ccc(CN2CCN(CCOc3ccccc3C#N)CC2)c(OC)c1OC	-	69	-	-	-	-
CN(C)CC(C)(C)CNCC(O)COCc1ccc2c(c1)OCO2 (stereo not given)	-	57	-	-	-	-
O=C(c1ccc(F)cc1)N1CCN(Cc2ccc3ccccc3c2)CC1	-	58	-	-	-	-
CCN1CCN(c2ncn(-c3ccc(Nc4nccc(-c5cc(N6CCOCC6)cc(C(F)(F)F)c5)n4)cc3)n2)CC1	-	-	-	-	.	.
Cc1ccc(OCCOCCN2CCN(C)CC2)c([N+](=O)[O-])c1	-	87	-	-	-	-
SMILES	FBW7 activator	MITF inh	GPR151 activ	TEAD-YAP inh	MITF confirm	AS interf ctr	others
CC1(C)Cc2c(sc3nc(NNC(=O)c4ccccc4)[nH]c(=O)c23)CO1	-	73.3	-	-	-	-
COC(=O)CCN1CCN(S(=O)(=O)c2ccccc2Br)CC1	-	85	-	-	-	-
Cc1cc(C)n(CC(O)COc2ccc(C(=O)c3ccccc3)cc2)n1 (stereo not given)	-	-	-	-	.	.
Cc1ccc(C)n1-c1ccccc1C(=O)O	-	-	-	-	.	.
CN(C)CCNC(=O)CN1C(=O)CCSc2ccccc21	-	-	-	-	.	.
COc1ccc(S(=O)(=O)N2CCC(N3CCN(c4ccccc4OC)CC3)CC2)cc1	-	89	-	-	-	-
COC(c1ccc2c(c1)CN(C(=O)c1cnn3cccnc13)CCO2)C1CCCCC1 (stereo not given)	-	-	-	-	.	.
